# Laboratory results published in the supplement of paper PMC8699584.
# Values joined by “and” are separate entries in the source; they are usually repeats but may differ in a detail not shown here. Equal values may be shown once. Where a name gives a salt, the structure may show the parent alone. ± gives the standard deviation of the averaged measurements.
# Columns and labels:
# Molm13 = test: cell viability relative to DMSO control (bortezomib = 0%); higher = less growth inhibition; settings: 10 nM; 72 h
# Method in brief: (§1)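 Acute myeloid leukemia cells, 1000 per well in 50 µL, were incubated for 72 h on 384-well plates with 679 approved and investigational compounds, each at a single 10 nM dose. Viability was read by CellTiter-Glo luminescence. Values were expressed as percentages through per-plate linear regression against DMSO-treated (100%) and positive-control-treated (0%) cells.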
# Mv4-11 = test: as above; settings: 10 nM; 72 h
# Method in brief: as §1
SMILES,cell viability (Molm13),cell viability (Mv4-11)
CS(=O)(=O)CCNCc1ccc(-c2ccc3ncnc(Nc4ccc(OCc5cccc(F)c5)c(Cl)c4)c3c2)o1,103 ± 8.2%,108 ± 9%
COC(=O)c1ccc2c(c1)NC(=O)/C2=C(\Nc1ccc(N(C)C(=O)CN2CCN(C)CC2)cc1)c1ccccc1,87.7 ± 22%,99.8 ± 8.2%
O=S(=O)(c1cccc2cnccc12)N1CCCNCC1 [Fasudil (HA-1077) hydrochloride],91.5 ± 1.8%,104 ± 5%
Cc1cncc2cccc(S(=O)(=O)N3CCCNC[C@@H]3C)c12 [(S)-H-1152 (hydrochloride)],100 ± 4.3%,101 ± 3%
COc1cc2nccc(Oc3ccc(NC(=O)C4(C(=O)Nc5ccc(F)cc5)CC4)cc3)c2cc1OC,29.6 ± 16%,44.5 ± 3.8%
C#Cc1cccc(Nc2ncnc3cc(OC)c(OCCCCCCC(=O)NO)cc23)c1,105 ± 10%,120 ± 20%
O=C(O)CCC(=O)Nc1ccc(Br)cn1 [Bikinin],92.5 ± 2.2%,99.9 ± 1.9%
COc1ccc(-n2c(SCC#N)nc3sc4c(c3c2=O)CCCC4)cc1 [Necrostatin-5],102 ± 3.9%,103 ± 3%
CNC(=O)c1cc(Oc2ccc(NC(=O)Nc3ccc(Cl)c(C(F)(F)F)c3)cc2)ccn1 [Sorafenib],53.7 ± 6.9%,47.8 ± 9.4%
COc1cc2nccc(Oc3ccc(NC(=O)Nc4ccc(F)cc4F)c(F)c3)c2cc1OC,98.1 ± 2.7%,103 ± 5.7%
CO[C@@H]1[C@H](N(C)C(=O)c2ccccc2)C[C@H]2O[C@]1(C)n1c3ccccc3c3c4c(c5c6ccccc6n2c5c31)C(=O)NC4 [PKC-412(Midostaurin)],95.04 ± 0.94%,89 ± 22%
CCOc1cc(/C=C(\C#N)C(N)=O)cc(CSc2ccccc2)c1O,101 ± 44%,115 ± 15%
CCN(CC)CCNC(=O)c1c(C)[nH]c(/C=C2\C(=O)Nc3ccc(F)cc32)c1C [Sunitinib],111 ± 26%,117 ± 4.9%
CN1CCCN(C(=O)c2cccc(-c3ccc(/C=C4/C(=O)Nc5ccc(Cl)cc54)o3)c2)CC1,127 ± 13%,120 ± 2.9%
Cc1ccc(F)c(NC(=O)Nc2ccc(-c3cccc4[nH]nc(N)c34)cc2)c1,72.2 ± 9.9%,97.7 ± 10%
Cc1cc(Nc2ncc(Cl)c(Nc3ccccc3S(=O)(=O)C(C)C)n2)c(OC(C)C)cc1C1CCNCC1 [LDK378(Ceritinib)],110 ± 4.9%,103.8 ± 0.72%
CNS(=O)(=O)C[C@H]1CC[C@H](N(C)c2[nH]cnc3nccc2-3)CC1 [Oclacitinib],96.5 ± 22%,107 ± 18%
c1ccc2c(-c3cnn4cc(-c5ccc(N6CCNCC6)cc5)cnc34)ccnc2c1,98 ± 20%,112 ± 6.1%
Cc1cc(Nc2cc(N3CCN(C)CC3)nc(/C=C/c3ccccc3)n2)n[nH]1,89.6 ± 1.1%,105 ± 9.9%
Cn1cnc2nc(NCCO)nc(NCc3ccccc3)c21 [Iso-Olomoucine],119 ± 15%,113 ± 9.7%
CONC(=O)c1ccccc1Nc1cc(Nc2cc(C)nn2C(C)C)ncc1Cl,105 ± 9.6%,105 ± 1.3%
CCn1c(=O)c(-c2ccc(-c3cncs3)cc2Cl)cc2cnc(Nc3ccc(N4CCN(C)CC4)cc3)nc21,106 ± 6.4%,111 ± 10%
FC(F)(F)c1ccc(/C=C/c2nc(COc3ccc(CCCCn4ccnn4)cc3)co2)cc1 [Mubritinib (TAK 165)],107 ± 9%,104 ± 7.6%
Cc1nc(NC(=O)N2CCC[C@@H]2C(N)=O)sc1-c1ccnc(C(C)(C)C(F)(F)F)c1 [BYL-719(Alpelisib)],113 ± 6.5%,102 ± 15%

SMILES,cell viability (Molm13),cell viability (Mv4-11)
CNC(=O)c1cc(Oc2ccc(NC(=O)c3cccc(C(F)(F)F)c3)cc2)ccn1,96.3 ± 16%,103 ± 4.9%
COc1ccc(CNc2nc(N(CCO)CCO)nc3c2ncn3C(C)C)cc1,102 ± 7%,104 ± 8.2%
N#C/C(=C\c1ccc(O)c(O)c1)C(=O)NCc1ccccc1 [AG-490 (Tyrphostin B42)],103 ± 5.9%,105 ± 1.8%
COc1cc2ncnc(Nc3ccc(F)c(Cl)c3)c2cc1OCCCN1CCOCC1 [Gefitinib],114.4 ± 0.96%,120 ± 1.4%
CCCCCCCCCCCCCCCCOP(=O)([O-])OCC[N+](C)(C)C [Miltefosine],76.2 ± 20%,102 ± 7.5%
N#CC(C#N)=C(N)/C(C#N)=C/c1cc(O)c(O)c(O)c1,98.1 ± 28%,94.3 ± 15%
CNC(=O)c1ccccc1Oc1nc(Nc2cc(OC)c(OC)c(OC)c2)ncc1Br,98.7 ± 26%,107 ± 11%
Cc1ccc(-n2nc(C(C)(C)C)cc2NC(=O)Nc2ccc(OCCN3CCOCC3)c3ccccc23)cc1 [Doramapimod],95.877 ± 0.081%,98.1 ± 1.1%
Cc1cnc(-c2cnc(NCCNc3ccc(C#N)cn3)nc2-c2ccc(Cl)cc2Cl)[nH]1,104% and 111%,105% and 110%
CCc1cc2c(cc1N1CCC(N3CCOCC3)CC1)C(C)(C)c1[nH]c3cc(C#N)ccc3c1C2=O [Alectinib],102 ± 7.8%,100 ± 2.9%
C=C(C)[C@@H]1CC[C@]2(C)CC[C@]3(C)[C@H](CC[C@@H]4[C@@]5(C)CC[C@H](O)C(C)(C)[C@@H]5CC[C@]43C)[C@@H]12 [Lupeol],101 ± 9.8%,94.9 ± 1.2%
C=CC(=O)N1CCC(Oc2cc3c(Nc4ccc(Cl)c(Cl)c4F)ncnc3cc2OC)CC1 [Poziotinib (HM781-36B)],111.4 ± 0.44%,113 ± 10%
c1ccc(-c2[nH]ncc2-c2ccnc3ccccc23)nc1,102% and 105%,111% and 113%
COc1cc2ncnc(Nc3ccc(O)cc3)c2cc1OC,116 ± 5%,102 ± 7.1%
C=CC(=O)Nc1cc2c(Nc3ccc(F)c(Cl)c3)ncnc2cc1OCCCN1CCOCC1 [Canertinib (CI-1033)],118 ± 10%,111.9 ± 0.6%
O=C(NCc1cccc(O)c1)c1cc2cc(F)ccc2[nH]1,113 ± 3.2%,114 ± 1.2%
Cc1ccc(C(=O)N(CCCN)[C@@H](c2oc3cc(Cl)ccc3c(=O)c2Cc2ccccc2)C(C)C)cc1,2.68 ± 8.6%,-0.7 ± 5.9%
Nc1nc2cc(-c3ccc4ncc(C(=O)N5CCOCC5)n4c3)ccc2o1,98.5 ± 2.2%,105 ± 16%
C[C@@H](N)[C@H]1CC[C@H](C(=O)Nc2ccncc2)CC1,93.8% and 107%,100% and 112%
O=S(=O)(c1cccc2cnccc12)N1CCCNCC1 [Fasudil],109 ± 12%,104 ± 9.1%
Cc1cc2c(F)c(Oc3ncnn4cc(OC[C@@H](C)OC(=O)[C@H](C)N)c(C)c34)ccc2[nH]1,101 ± 38%,106 ± 5.3%
O=c1ccc2ccc(O)c(O)c2o1 [Daphnetin],100 ± 4.2%,109 ± 12%
Cc1cc(F)c(Nc2ncnc3cc(OCc4ccccc4)ccc23)cc1O,103 ± 1.4%,118 ± 11%
CCCCNc1ncc(-c2ccc(CN3CCOCC3)cn2)c(NC2CCC(O)CC2)n1 (configuration not stated),94.6 ± 6.1%,99.9 ± 5.7%

SMILES,cell viability (Molm13),cell viability (Mv4-11)
CN1CCN(CCCNc2ncc(Cl)c(-c3cc4c(C(=O)NC5CC5)cccc4s3)n2)CC1,110 ± 3.6%,109 ± 13%
CC(C)=CCC[C@](C)(O)[C@H]1CC[C@]2(C)[C@@H]1[C@H](O)C[C@@H]1[C@@]3(C)CC[C@H](O)C(C)(C)[C@@H]3[C@@H](O[C@@H]3O[C@H](CO)[C@@H](O)[C@H](O)[C@H]3O[C@@H]3O[C@@H](C)[C@H](O)[C@@H](O)[C@H]3O)C[C@]12C [Ginsenoside Rg2],94.4 ± 23%,93.6 ± 9.2%
NC(=O)Nc1cc(-c2ccc(CN3CCOCC3)cc2)sc1C(N)=O,108 ± 30%,113 ± 6.3%
CCc1cc(-c2n[nH]c(C)c2-c2ccc3c(c2)OCCO3)c(O)cc1O,102 ± 20%,94.9 ± 12%
CCN1CCN(Cc2ccc(-c3cc4c(N[C@H](C)c5ccccc5)ncnc4[nH]3)cc2)CC1,100 ± 17%,109 ± 18%
COC(=O)C1=CC[C@@]23CC[C@@H]([C@@](C)(/C=C/C=C(\C)C(=O)O)OC2=O)[C@@]3(OC(C)=O)CC1 [Pseudolaric Acid B],101 ± 3.5%,104 ± 11%
COc1cc2nccc(Oc3ccc(NC(=O)Nc4cc(C)on4)c(Cl)c3)c2cc1OC [Tivozanib (AV-951)],96.3 ± 6.1%,96.1 ± 11%
C[C@@H](Oc1ccc2[nH]nc(/C=C/c3cnn(CCO)c3)c2c1)c1c(Cl)cncc1Cl,97.5 ± 12%,105 ± 3.5%
N#CCC(=O)NN [Cyanoacetohydrazide],128 ± 1.3%,109 ± 22%
N#Cc1ccc(COc2ccc(-c3cccc4nc(NC(=O)C5CC5)nn34)cc2)cn1 [GLPG0634 analogue],107 ± 8.4%,119 ± 3.4%
CN(C)CCCn1cc(C2=C(c3c[nH]c4ccccc34)C(=O)NC2=O)c2ccccc21 [Bisindolylmaleimide I],94.6 ± 15%,67.1 ± 44%
C=CC(=O)Nc1cc(Nc2nccc(-c3cn(C)c4ccccc34)n2)c(OC)cc1N(C)CCN(C)C [AZD-9291 mesylate],102 ± 5.5%,94.8 ± 6.1%
CC(C)(C)c1nc2c3cc[nH]c(=O)c3c3cc(F)ccc3c2[nH]1 [Pyridone 6],99.5 ± 18%,106 ± 7%
CN(C)CCOc1ccc(-c2nc(-c3ccncc3)c(-c3ccc4c(c3)CC/C4=N\O)[nH]2)cc1,103 ± 23%,101 ± 4%
O=C1Cc2c([nH]c3ccc(Br)cc23)-c2ccccc2N1 [Kenpaullone],88 ± 2.5%,111 ± 5.9%
C=C1C[C@@]2(O)O[C@@]3(C[C@H]2C(C)C)[C@@H](C)CC[C@@H]13 [Curcumol],99 ± 9.7%,97.2 ± 4.6%
Cc1nc(-c2cn3c(n2)-c2ccc(-c4cnn(C(C)(C)C(N)=O)c4)cc2OCC3)n(C(C)C)n1,94.6 ± 8.3%,123 ± 5.4%
O=C(O)c1ccc(Nc2ncc3c(n2)-c2ccc(Cl)cc2C(c2c(F)cccc2F)=NC3)cc1,107 ± 1.3%,107 ± 3.6%
Clc1cnccn1 [2-Chloropyrazine],113 ± 6.1%,94.5 ± 27%
CN1CC(O)C2=C/C(=N/NC(N)=O)C(=O)C=C21 (configuration not stated) [Carbazochrome],93.7 ± 20%,107 ± 9.7%
COc1ccc(S(=O)(=O)N(CCO)c2ccccc2CN(C)C/C=C/c2ccc(Cl)cc2)cc1 [KN-93 Phosphate],99.1 ± 2.2%,101 ± 5.2%
"CC[C@H](Nc1ncnc2[nH]cnc12)c1nc2cccc(F)c2c(=O)n1-c1ccccc1 [CAL-101 (Idelalisib, GS-1101)]",93.7 ± 22%,105 ± 6.2%
COc1cc2ncnc(Nc3cccc(O)c3)c2cc1OC,109 ± 6.3%,109 ± 8.6%
